The results in this text go back to PubChem BioAssay (Tox21).

The target of experiment [1] is Cytochrome P450 1A2 (Homo sapiens) (UniProt P05177). Nature of the experiment: Cytochrome P450 Family 1 Subfamily A Member 2 (CYP1A2) small molecule antagonists: luciferase reporter qHTS assay (AID 1671199). For activity change, negative = inhibition: series mostly up to about 120 µM. Put shortly:
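Luminescence readout (relative luminescence units) after luciferin detection reagent, 20 min RT. Preceded by 1 h room-temperature CYP1A2 reaction with NADPH regeneration solution following 10 min compound preincubation with enzyme and proluciferin substrate. Furafylline positive control.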

The target of experiment [2] is Voltage-gated inwardly rectifying potassium channel KCNH2 (Homo sapiens) (UniProt Q12809). Description: Human Ether-a-go-go-Related Gene (hERG) channel small molecule antagonists: fluorescence cell-based qHTS assay (AID 1671200).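 For activity change, negative = inhibition: hERG-expressing U2OS cells given a thallium stimulus after FluxOR II dye loading; series mostly up to about 77 µM.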 In a few lines: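 Read-out: thallium influx as a surrogate for potassium, tracked as fluorescence (480 nm ex/540 nm em) every second for 2 min after Stimulus Buffer addition in dye-loaded hERG-U2OS cells.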
Chain of Voltage-gated inwardly rectifying potassium channel KCNH2 (Homo sapiens) (Q12809 whole entry, looked up): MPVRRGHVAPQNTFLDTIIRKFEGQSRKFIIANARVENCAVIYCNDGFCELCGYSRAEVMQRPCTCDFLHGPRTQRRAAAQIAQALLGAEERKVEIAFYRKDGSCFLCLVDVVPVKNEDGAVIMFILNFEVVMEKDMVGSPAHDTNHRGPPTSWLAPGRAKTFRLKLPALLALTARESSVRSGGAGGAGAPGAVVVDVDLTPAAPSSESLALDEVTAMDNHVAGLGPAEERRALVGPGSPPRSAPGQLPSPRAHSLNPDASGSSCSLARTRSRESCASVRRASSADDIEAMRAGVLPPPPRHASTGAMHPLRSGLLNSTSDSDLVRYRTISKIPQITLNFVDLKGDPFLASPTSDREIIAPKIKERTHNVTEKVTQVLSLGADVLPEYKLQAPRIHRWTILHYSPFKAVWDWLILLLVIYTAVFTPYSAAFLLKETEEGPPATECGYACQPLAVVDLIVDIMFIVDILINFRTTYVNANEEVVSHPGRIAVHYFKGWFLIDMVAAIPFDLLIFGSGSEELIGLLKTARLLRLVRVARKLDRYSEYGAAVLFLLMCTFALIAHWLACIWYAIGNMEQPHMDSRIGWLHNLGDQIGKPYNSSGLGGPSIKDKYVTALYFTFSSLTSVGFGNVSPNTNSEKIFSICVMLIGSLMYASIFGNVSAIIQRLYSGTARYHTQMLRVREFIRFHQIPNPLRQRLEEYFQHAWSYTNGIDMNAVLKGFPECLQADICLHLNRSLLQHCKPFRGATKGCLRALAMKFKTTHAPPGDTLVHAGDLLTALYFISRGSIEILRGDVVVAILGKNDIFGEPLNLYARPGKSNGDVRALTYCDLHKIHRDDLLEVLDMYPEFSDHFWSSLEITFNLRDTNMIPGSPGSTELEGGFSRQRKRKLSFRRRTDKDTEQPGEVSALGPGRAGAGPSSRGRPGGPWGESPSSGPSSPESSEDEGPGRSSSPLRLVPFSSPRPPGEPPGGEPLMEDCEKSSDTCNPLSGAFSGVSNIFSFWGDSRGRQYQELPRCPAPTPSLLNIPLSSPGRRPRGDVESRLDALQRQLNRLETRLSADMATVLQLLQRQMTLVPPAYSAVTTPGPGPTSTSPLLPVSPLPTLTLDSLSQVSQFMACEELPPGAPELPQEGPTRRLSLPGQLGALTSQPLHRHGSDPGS

The target in experiment [3] is Cytochrome P450 3A4 (Homo sapiens) (UniProt P08684). Nature of the experiment: Cytochrome P450 Family 3 Subfamily A Member 4 (CYP3A4) small molecule antagonists: luciferase reporter qHTS assay (AID 1671201). For activity change, negative = inhibition: series mostly up to about 120 µM. In a few lines:
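Luminescent readout (RLU) proportional to CYP3A4 activity, from luciferin generated off a proluciferin substrate. Enzyme–substrate mix plus compound 10 min at room temp, NADPH regeneration 1 h, detection reagent 20 min.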

Several values for one entry are separate records, joined by “and”; a condition that tells them apart may be missing. Identical values can stand only once. Records with an inconclusive call do not appear. Some compounds were tested as several samples or in several runs, with calls that do not always agree. Activity calls are given as the source filed them. Calls come from the whole dose curve; as a rule, active = well fitted curve in the direction sought with a large enough effect in the repeat runs; inconclusive = weak or mixed curves; inactive = no such curve, though single readings can be large; an effect the other way counts as inactive or inconclusive. Starred links: 1 amine or outer side, 2 acyl side, 3 side chain; linkers in the order of their positions; H or OH if unused. Positions of bridges follow the written chain, without caps; N, C: chain ends. Non-standard residues stand in square brackets, D forms with d. Residues, ends and D or L forms follow the SMILES beside them. Chains are numbered I, II in the order given. Actinocin(9to1) = Cc1c2oc3c(C)ccc(C(=O)[*:1])c3nc-2c(C(=O)[*:2])c(N)c1=O; NMeV = CN[C@H](C(=O)O)C(C)C; Sar = CNCC(=O)O
% is set by controls: 0 for no effect and ±100 for the full control effect; potency is the fitted concentration of half-maximal effect.
Note: nearly all actives have a fitted effect of over 50% in size.

Chain of Cytochrome P450 1A2 (Homo sapiens) (P05177 whole entry, looked up): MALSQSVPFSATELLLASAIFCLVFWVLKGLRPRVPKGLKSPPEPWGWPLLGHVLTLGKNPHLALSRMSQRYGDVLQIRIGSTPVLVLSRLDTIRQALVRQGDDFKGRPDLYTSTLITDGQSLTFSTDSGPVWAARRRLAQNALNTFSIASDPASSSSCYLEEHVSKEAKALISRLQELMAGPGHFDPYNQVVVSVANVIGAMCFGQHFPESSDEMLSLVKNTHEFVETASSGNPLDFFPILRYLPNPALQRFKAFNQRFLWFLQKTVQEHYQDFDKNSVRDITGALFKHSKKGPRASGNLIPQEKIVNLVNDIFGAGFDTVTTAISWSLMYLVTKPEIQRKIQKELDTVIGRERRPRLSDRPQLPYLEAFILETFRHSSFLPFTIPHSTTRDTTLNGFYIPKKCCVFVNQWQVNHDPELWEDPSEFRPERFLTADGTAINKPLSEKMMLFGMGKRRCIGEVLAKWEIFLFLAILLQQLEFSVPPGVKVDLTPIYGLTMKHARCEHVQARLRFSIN
Chain of Cytochrome P450 3A4 (Homo sapiens) (P08684 whole entry, looked up): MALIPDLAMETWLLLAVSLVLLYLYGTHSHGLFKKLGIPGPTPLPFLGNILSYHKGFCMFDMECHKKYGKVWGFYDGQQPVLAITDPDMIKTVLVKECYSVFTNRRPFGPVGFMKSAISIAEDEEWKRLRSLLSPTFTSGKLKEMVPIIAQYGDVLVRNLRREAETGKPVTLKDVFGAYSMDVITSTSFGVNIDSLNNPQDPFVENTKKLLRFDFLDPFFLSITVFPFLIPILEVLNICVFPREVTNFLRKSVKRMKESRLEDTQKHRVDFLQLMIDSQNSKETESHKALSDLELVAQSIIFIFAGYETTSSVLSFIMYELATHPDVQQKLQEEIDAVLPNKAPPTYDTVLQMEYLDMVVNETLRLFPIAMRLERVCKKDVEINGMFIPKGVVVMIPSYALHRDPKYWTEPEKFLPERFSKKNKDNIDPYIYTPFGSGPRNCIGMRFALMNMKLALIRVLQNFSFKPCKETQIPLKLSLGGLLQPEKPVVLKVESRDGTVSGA

For `COc1nc(C)nc(Cl)c1NC1=NCCN1`, the Potency entry in experiment [1], in experiment [2] and in experiment [3] was “inactive” in each case.
Regarding `NC(Cc1ccc(Cl)cc1)C(=O)O` (stereo not drawn), the activity change, negative = inhibition was 10.8% [at 0.435 µM] (inactive) in experiment [1], 10.3% [at 0.29 µM] (inactive) in experiment [2] and 0.0907% [at 0.435 µM] (inactive) in experiment [3].
Regarding `CCC[C@H](N[C@@H](C)C(=O)N1[C@H](C(=O)O)C[C@@H]2CCCC[C@@H]21)C(=O)OCC`, in experiment [1], the Potency was 17.4 µM (active) and inactive. The Potency result in experiment [2] and in experiment [3] was “inactive” throughout.
In the case of `O=C(Cl)c1cccc(C(=O)Cl)c1`, the Potency entry in experiment [1], in experiment [2] and in experiment [3] was “inactive” throughout.
Take `CCCCCCCCCCCCCC[P+](CCCC)(CCCC)CCCC`: the Potency in experiment [1] is 70.6 µM (active) and 79.6 µM (active); in experiment [2], 194 nM (active) and 275 nM (active). The Potency result in experiment [3] is “inactive”.
As for `c1ccc2cc3c(ccc4ccccc43)cc2c1`, in experiment [1], the Potency was 897 nM (active) and 894 nM (active). The Potency result in experiment [2] and in experiment [3] was “inactive” throughout.
Regarding `CC1COC(=O)O1` (stereo not drawn), the Potency result in experiment [1], in experiment [2] and in experiment [3] was “inactive” each time.
Consider `CCCCCCCCCCCC[N+](C)(C)C`, for which the Potency result in experiment [1] and in experiment [3] was “inactive” each time. In experiment [2], the Potency is 21.9 µM (active).
On to `Cc1ccnc2c1NC(=O)c1cccnc1N2C1CC1`, for which the Potency in experiment [1] is 33 µM (active) and inactive. Besides, the Potency entry in experiment [2] and in experiment [3] was “inactive” in each case.
For the compound `C=CC(=O)OCCCCCCOC(=O)C=C`, the Potency in experiment [1] is 28.6 µM (active) and 31.7 µM (active); in experiment [3], 40.4 µM (active). For the same compound, in experiment [2], the Potency entry is “inactive”.
`Cc1cc(C2(c3cc(C)c(O)cc3C)OS(=O)(=O)c3ccccc32)c(C)cc1O`: the Potency in experiment [1] was 31.7 µM (active); in experiment [3], 2 µM (active) and 2.52 µM (active). Also, in experiment [2], the Potency result was “inactive”.
Consider `Nc1cc(Cl)c(-c2cc(Cl)c(N)cc2Cl)cc1Cl`, for which the Potency in experiment [1] was 11.2 µM (active) and 12.6 µM (active); in experiment [3], 2 µM (active) and 3.56 µM (active). Moreover, the Potency entry in experiment [2] is “inactive”.
Turning to `CCC(=O)/C=C/C1C(C)=CCCC1(C)C` (stereo not drawn), the Potency entry in experiment [1] is “inactive and 25.2 µM (active)”; in experiment [3], 71.2 µM (active) and 20 µM (active). For the same compound, in experiment [2], the Potency result is “inactive”.
Consider `c1ccc2n[nH]nc2c1`, for which the Potency entry in experiment [1], in experiment [2] and in experiment [3] was “inactive” in each case.
Take `CCCCCCC(O)CCCCCCCCCCC(=O)O` (stereo not drawn): the Potency entry in experiment [1], in experiment [2] and in experiment [3] was “inactive” each time.
In the case of `O=C(O)CCc1ccccc1`, the Potency result in experiment [1], in experiment [2] and in experiment [3] was “inactive” each time.
Take `C=C(C)C1CC=C(C)C(OC(C)=O)C1` (stereo not drawn): the Potency result in experiment [1], in experiment [2] and in experiment [3] was “inactive” in each case.
Consider `CC(C)CCCCCCc1ccc(O)cc1`, for which the Potency was 28.8 µM (active) in experiment [1], 39.6 µM (active) in experiment [2] and 16.2 µM (active) in experiment [3].
The matching figures for `COc1ccc(Cc2cnc(N)nc2N)cc1OC`: “inactive”, “inactive” and “inactive”.
For the compound `COc1cc(C(=S)N2CCOCC2)ccc1O`, the Potency entry in experiment [1], in experiment [2] and in experiment [3] was “inactive” each time.
For the compound `CCc1cc(C(C)(C)C)c(O)c(C(C)(C)C)c1`, the Potency result in experiment [1], in experiment [2] and in experiment [3] was “inactive” each time.
As to `CCCC(=O)c1ccccc1`, the Potency entry in experiment [1], in experiment [2] and in experiment [3] was “inactive” in each case.
`CC(=O)N[C@@H](CS)C(=O)O`: the Potency entry in experiment [1], in experiment [2] and in experiment [3] was “inactive” in each case.
On to `Oc1c(Cl)cc(Cl)cc1Sc1cc(Cl)cc(Cl)c1O`, for which the Potency in experiment [1] is 72.2 µM (active) and inactive. The Potency entry in experiment [2] and in experiment [3] was “inactive” each time.
With `CN1C(=O)c2ccc([N+](=O)[O-])cc2C1=O`, the figures for the Potency in experiment [1] and in experiment [3] were 20 µM (active) and 39.9 µM (active), respectively. Further, the Potency entry in experiment [2] was “inactive”.
The matching figures for `CC(C)(C)c1cc(C(C)(C)C)c(O)c(C(C)(C)C)c1`: “inactive”, “inactive” and 7.76 µM (active).
On to `c1cc(C(c2ccc(OCC3CO3)cc2)C(c2ccc(OCC3CO3)cc2)c2ccc(OCC3CO3)cc2)ccc1OCC1CO1` (stereo not drawn), for which the Potency entry in experiment [1], in experiment [2] and in experiment [3] was “inactive” each time.
Take `O=Nc1ccc(Nc2ccccc2)cc1`: the Potency was 16 µM (active) and 28.3 µM (active) in experiment [1]; 8.99 µM (active) and 12.6 µM (active) in experiment [3]. Further, the Potency result in experiment [2] is “inactive”.
Take `CC(C)(C)NCC(O)c1cc(O)cc(O)c1` (stereo not drawn): the Potency entry in experiment [1], in experiment [2] and in experiment [3] was “inactive” throughout.
Take `Nc1cc(S(=O)(=O)O)cc2cc(S(=O)(=O)O)cc(O)c12`: the Potency entry in experiment [1] is “inactive and 39.9 µM (active)”. Besides, the Potency entry in experiment [2] and in experiment [3] was “inactive” in each case.
Take `Cc1c2oc3c(C)ccc(C(=O)N[C@@H]4C(=O)N[C@H](C(C)C)C(=O)N5CCC[C@H]5C(=O)N(C)CC(=O)N(C)[C@@H](C(C)C)C(=O)O[C@@H]4C)c3nc-2c(C(=O)N[C@@H]2C(=O)N[C@H](C(C)C)C(=O)N3CCC[C@H]3C(=O)N(C)CC(=O)N(C)[C@@H](C(C)C)C(=O)O[C@@H]2C)c(N)c1=O` (I: T[dV]P[Sar][NMeV] / II: T[dV]P[Sar][NMeV]; ester I:1-I:C, II:1-II:C; linker I:N-II:N via Actinocin(9to1)): the Potency entry in experiment [1], in experiment [2] and in experiment [3] was “inactive” in each case.
